# Experimental data: the antibiotic and cytotoxicity screens of Wong et al. (2023)
# The whole screen tested about 39,000 compounds, of which about 500 (1.3%) were called active. What follows is part of a selection rich in actives, with near analogues and random picks from the rest.
# System: S. aureus RN4220
# Assay: growth inhibition call (relative growth <= 0.2)
# Details: 50 µM
row,SMILES,growth inhibition call
1,Cc1ccc(S(=O)(=O)Nc2ccc3c(c2)C(=O)N([C@H](C)CO)C[C@H](C)[C@H](CN(C)C(=O)Nc2c(C)noc2C)OCCCC[C@H](C)O3)cc1,inactive
2,CO[C@H]1CN(C)C(=O)c2ccc(NC(=O)Nc3cccc(Cl)c3)cc2OC[C@@H](C)N(C(=O)Nc2c(C)noc2C)C[C@@H]1C,inactive
3,C=CCOC(=O)[C@H]1[C@@H]2C(=O)O[C@@H](c3ccccc3)[C@@H](c3ccccc3)N2[C@@H](c2ccc(OCCOC(=O)[C@H]3C[C@H]4C(=O)N[C@@H](CC(C)C)C(=O)N4[C@H]3c3cccc(OCCO)c3)cc2)[C@]12C(=O)Nc1ccc(I)cc12,inactive
4,O=C(N[C@H](c1ccc(Cl)cc1)c1ccccn1)C1CCN(CCOc2ccc(Cl)cc2Cl)CC1,active
5,COc1ncc(-c2ccc3c(Nc4cc(Oc5cc(F)cc(F)c5)cc(C(=O)O)c4)c(S(=O)(=O)NC4CC4)cnc3c2)c(OC)n1,active
6,C[C@H](CO)N1C[C@H](C)[C@@H](CN(C)Cc2ccccc2C(F)(F)F)OCc2ccccc2-c2ccccc2C1=O,active
7,Cc1noc(C)c1NC(=O)Nc1ccc2c(c1)C(=O)N([C@H](C)CO)C[C@H](C)[C@@H](CN(C)C(=O)C1CCCCC1)OCCCC[C@@H](C)O2,inactive
8,C[C@H](CO)N1C[C@H](C)[C@H](CN(C)CC2CC2)OCCCC[C@H](C)Oc2ccc(NC(=O)Cc3ccccc3)cc2C1=O,inactive
9,CCN(CC)C(C)CN1c2ccccc2Sc2ccccc21.Cl (stereo not given),inactive
10,O=C(C[C@H]1CC[C@@H]2[C@H](COC[C@@H](O)CN2C(=O)Nc2ccc(Cl)c(Cl)c2)O1)NCc1ccc(Cl)c(Cl)c1,inactive
11,C[C@@H]1CN([C@H](C)CO)C(=O)c2cccc(NC(=O)Nc3cccc4ccccc34)c2O[C@@H]1CN(C)CC1CCCCC1,inactive
12,COc1ccc(NC(=O)N(C)C[C@H]2OCCCC[C@H](C)Oc3ccc(NS(=O)(=O)c4ccc(C)cc4)cc3C(=O)N([C@@H](C)CO)C[C@@H]2C)cc1,inactive
13,CC(C)NC(=O)N(C)C[C@H]1OCCCC[C@H](C)Oc2ccc(NC(=O)Nc3ccccc3)cc2C(=O)N([C@@H](C)CO)C[C@H]1C,inactive
14,C[C@@H]1CCCCO[C@@H](CN(C)C(=O)C2CCCCC2)[C@H](C)CN([C@@H](C)CO)C(=O)c2cc(NC(=O)Nc3cccc4ccccc34)ccc2O1,inactive
15,CC(=O)O[C@H]1C[C@@]2(C)[C@@H](C[C@@H](O)[C@@H]3[C@@]4(C)CC[C@@H](O)[C@@H](C)[C@@H]4CC[C@@]32C)/C1=C(/CCC=C(C)C)C(=O)O,active
16,Cc1cc(CC(=O)O)n(C)c1C(=O)c1ccc(Cl)cc1,inactive
17,O=c1[nH]cccc1F,inactive
18,CON=C(C(=O)NC1C(=O)N2C(C(=O)OC(C)OC(C)=O)=C(COC(N)=O)CSC12)c1ccco1 (stereo not given),inactive
19,C[C@H](CO)N1C[C@H](C)[C@@H](CN(C)Cc2ccc(Cl)c(Cl)c2)Oc2c(NS(=O)(=O)c3ccccc3)cccc2C1=O,inactive
20,C[C@H](CO)N1C[C@H](C)[C@H](CN(C)S(=O)(=O)c2ccccc2)OCCCC[C@H](C)Oc2ccc(NS(=O)(=O)c3cn(C)cn3)cc2C1=O,inactive
21,COC(=O)[C@H](Cc1ccc(-n2cc(C(=O)NO)nn2)cc1)N1C[C@](C)(OC)O[C@@H](Cc2ccccc2)[C@H]1/C=C/C1CC1,inactive
22,O=C(NCCO)c1nc(NCCO)c2ccccc2n1,inactive

row,SMILES,growth inhibition call
1,Cc1ccc(S(=O)(=O)Nc2ccc3c(c2)CC(=O)N([C@@H](C)CO)C[C@@H](C)[C@@H](CN(C)CC2CC2)O3)cc1,inactive
2,Cc1ccc(S(=O)(=O)Nc2ccc3c(c2)C(=O)N([C@H](C)CO)C[C@H](C)[C@H](CN(C)S(=O)(=O)c2ccc(F)cc2)OCCCC[C@@H](C)O3)cc1,inactive
3,C[C@H](CO)N1C[C@H](C)[C@H](CN(C)S(=O)(=O)c2ccc(Cl)cc2)Oc2ccc(N(C)C)cc2CC1=O,inactive
4,Cc1ccc(C(=O)N(CCCN)[C@@H](c2nc3cc(Cl)ccc3c(=O)n2Cc2ccccc2)C(C)C)cc1,active
5,O=C(N[C@H]1C=C[C@H](CC(=O)N2CCOCC2)O[C@@H]1CO)c1ccccn1,inactive
6,NC[C@H]1O[C@H](O[C@H]2[C@H](O)[C@@H](O[C@H]3O[C@H](CO)[C@@H](O)[C@H](N)[C@H]3O)[C@H](N)C[C@@H]2N)[C@H](N)[C@@H](O)[C@@H]1O,inactive
7,CC(C)NC(=O)N(C)C[C@H]1Oc2ccc(NC(=O)NC3CCCCC3)cc2C(=O)N([C@H](C)CO)C[C@@H]1C,inactive
8,C[C@@H]1CN([C@H](C)CO)C(=O)c2cc(NC(=O)Nc3ccc(C(F)(F)F)cc3)ccc2O[C@@H]1CN(C)CC1CCCCC1,inactive
9,CC(C)NC(=O)Nc1ccc2c(c1)C(=O)N([C@@H](C)CO)C[C@@H](C)[C@H](CN(C)C(=O)Nc1ccc3c(c1)OCO3)O2,inactive
10,O=C(C[C@@H]1CC[C@H]2[C@@H](COC[C@@H](O)CN2C(=O)Nc2ccc(Cl)c(Cl)c2)O1)NCc1ccncc1,active
11,CON=C(C(=O)NC1C(=O)N2C(C(=O)O)=C(CSC(=O)c3ccco3)CSC12)c1csc(N)n1.Cl (stereo not given),active
12,C[C@H](CO)N1C[C@H](C)[C@@H](CN(C)S(C)(=O)=O)Oc2cc(-c3ccccc3F)ccc2S1(=O)=O,inactive
13,CNC(CC(C)C)C(=O)NC1C(=O)NC(CC(N)=O)C(=O)NC2C(=O)NC3C(=O)NC(C(=O)NC(C(=O)O)c4cc(O)cc(O)c4-c4cc3ccc4O)C(O)c3ccc(c(Cl)c3)Oc3cc2cc(c3OC2OC(CO)C(O)C(O)C2OC2CC(C)(N)C(O)C(C)O2)Oc2ccc(cc2Cl)C1O.Cl (stereo not given),active
14,O=C(O)[C@@H]1C(=CCO)O[C@H]2CC(=O)N12,inactive
15,COC(=O)[C@@]12O[C@@H]1[C@H](O[C@@H]1O[C@H](CO)[C@@H](O)[C@H](O)[C@H]1O)C[C@H]1[C@]3(C)C[C@@H](c4ccoc4)OC(=O)[C@H]3CC[C@]12C,inactive
16,CC(=O)N[C@@H](CCCNC(=N)N)C(=O)N[C@H]1CSSC[C@@H](C(N)=O)NC(=O)[C@H](Cc2c[nH]c3ccccc23)NC(=O)[C@H](CCCNC(=N)N)NC(=O)[C@@H](Cc2ccccc2)NC(=O)[C@H](Cc2cnc[nH]2)NC(=O)[C@@H](C)NC1=O,inactive
17,Cc1ccc(S(=O)(=O)N(C)C[C@@H]2OCCCC[C@@H](C)Oc3ccc(NS(C)(=O)=O)cc3C(=O)N([C@H](C)CO)C[C@@H]2C)cc1,inactive
18,C[C@H](CO)N1C[C@H](C)[C@H](CN(C)C)OCCCC[C@H](C)Oc2ccc(NS(=O)(=O)c3cn(C)cn3)cc2C1=O,inactive
19,C[C@H]1CN([C@@H](C)CO)C(=O)CCCn2nncc2CO[C@H]1CN(C)C(=O)Nc1ccc(C(F)(F)F)cc1,active
20,C[C@H](CO)N1C[C@H](C)[C@H](CN(C)Cc2ccc(-c3ccccc3)cc2)Oc2c(NS(=O)(=O)c3ccc(F)cc3)cccc2C1=O,inactive
21,C[N+](C)(C)CCCCNC(=O)[C@H]1C[C@H]2C(=O)N[C@@H](CCCC[N+](C)(C)C)C(=O)N2[C@H]1c1ccc(O)cc1,inactive
22,Cc1cc(C(=O)c2cc3cc(Cl)ccc3o2)ccc1Cl,inactive
